# Source: ChEMBL document CHEMBL1201862, “PubChem BioAssay data set” (2004)
# The whole screen tested about 57,000 […], of which about 2,900 (5.1%) were called active. No stated cut-off is given here; in the data, active = GI50 up to about 1.1 µM and inactive = higher. These entries were drawn from the full list. Measured potencies and affinities stand elsewhere.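 In this assay, cells in 96-well plates receive the compound at five concentrations for 48 hours. Endpoints are linearly interpolated between the surrounding concentrations. The concentration for 50% growth inhibition is given as GI50.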
# Tested on: SNB-19
# Test: NCI tumour cell line growth inhibition, 48 h
row,Substance,GI50
1,"[Bis(aminomethyl)ethylmethylsilane]tetrachloroplatinum(IV), CHEMBL2146192",5.37 µM
2,"[Bis(aminomethyl)tetramethylenesilane]tetrachloropaltinum(IV), CHEMBL2146189",12.9 µM
3,"[Bis(aminomethyl)diethylsilane]tetrachloroplatinum(IV), CHEMBL2146203",4.05 µM
4,"[Bis(aminomethyl)tetramethylenesilane]dichloropaltinum(II), CHEMBL2146205",47.5 µM
5,"mu-(1,7-nanodiamine-N,N')bis-(cis-aminedichloroplatimum (II)), CHEMBL2146215",39.1 µM
6,"[Bis(aminomethyl)pentamethylenesilane]dichloropaltinum(II), CHEMBL2146202",2.79 µM
7,"[Bis(aminomethyl)dimethylsilane]tetrachloroplatinum(IV), CHEMBL2146190",8.77 µM
8,"CISPLATIN, CHEMBL11359",3.19 µM
9,"[Bis(aminomethyl)pentamethylenesilane]tetrachloropaltinum(IV), CHEMBL2146204",8.02 µM
10,"cis-Bis[[(trimethylsilyl)methyl]amino]tetrachloroplatinum(IV), CHEMBL2146191",12.4 µM
11,"[Bis(aminomethyl)dimethylsilane]dichloroplatinum (II), CHEMBL2146201",24.4 µM
